Source: PubChem BioAssay (EPA / NIEHS)
Active and inactive are the calls of the source. The calls were made as follows: active = hit-call score of the fitted dose curve at least 0.9, where 1 is the maximum; inactive = score below 0.9.

Target: X-box-binding protein 1 (Homo sapiens) (UniProt P17861)
Test: ATG_Xbp1_CIS: Attagene CIS-FACTORIAL HepG2 Assay for human X-box Binding Protein 1 (XBP1) (AID 2282972)
Conditions: HepG2 XBP1 cis-element reporter, Attagene multiplex; actives raise or lower the signal
Procedure: ATG_CIS is a cell-based, multiplexed-readout assay that uses HepG2, a human liver cell line, with measurements taken at 24 hours after chemical dosing in a 24-well plate.ATG_Xbp1_CIS is one of 52 assay component(s) measured or calculated from the ATG_CIS assay. It is designed to make measurements of mRNA induction, a form of inducible reporter, as detected with fluorescence intensity signals by Reverse transcription polymerase chain reaction (RT-PCR) and Capillary electrophoresis technology.Data from the assay component ATG_Xbp1_CIS was analyzed into 1 assay endpoint. This assay endpoint, ATG_Xbp1_CIS, was analyzed with bidirectional fitting relative to DMSO as the negative control and baseline of activity. Using a type of inducible reporter, measures of mRNA for gain or loss-of-signal activity can be used to understand the reporter gene at the transcription factor-level as they relate to the gene XBP1. Furthermore, this assay endpoint can be referred to as a primary readout, because this assay has produced multiple assay endpoints where this one serves a reporter gene function. To generalize the intended target to other relatable targets, this assay endpoint is annotated to the dna binding intended target family, where the subfamily is basic leucine zipper.
Human liver HepG2 cells are transiently transfected with multiple reporter transcription units (MRTUs) in 6-well plates using FuGene 6 reagent (Roche; 3 ml FuGene/1 mg DNA). The MRTU constructs are regulated by a cis-regulating element (promoter). […] A major difference between the CIS and TRANS system is that in CIS activities of endogenous TFs are measured, whereas the TRANS assay evaluates changes in activities of exogenous, chimeric NR-Gal4 proteins. […] At the end of 24 hour incubation, total RNA was isolated using TriZol reagent (Invitrogen). The isolated RNA is then reverse-transcribed using oligo(dT) primer and Mo-MLV reverse transcriptase (Invitrogen) with DNAse I (Ambion) treatment for 30 min. The one-tenth of the produced cDNA was amplified by PCR using Taq DNA polymerase (Invitrogen) and two reporter sequence-specific primers. The PCR products were fluorescently labeled by primer extension with 6-arboxyfluorescein (6-FAM) 5'-labeled reporter sequence-specific primer (2 min at 95 C, 20 s at 68 C and 10 min at 72 C) and these products were digested with 5U of HpaI (New England Biolabs) for 2h at 37 C. The fragments were purified using Qiaquick PCR columns (Qiagen), analyzed on an ABI 3130xL genetic analyzer (Applied Biosystems) with peak positions identified by using a set of X-rhodamine (ROX)-labeled MapMarker1000 molecular weight standards (BioVentures). The raw capillary electrophoresis data was processed using Attagraph software (Attagene).

Sequence of X-box-binding protein 1 (Homo sapiens) (P17861 whole entry, looked up): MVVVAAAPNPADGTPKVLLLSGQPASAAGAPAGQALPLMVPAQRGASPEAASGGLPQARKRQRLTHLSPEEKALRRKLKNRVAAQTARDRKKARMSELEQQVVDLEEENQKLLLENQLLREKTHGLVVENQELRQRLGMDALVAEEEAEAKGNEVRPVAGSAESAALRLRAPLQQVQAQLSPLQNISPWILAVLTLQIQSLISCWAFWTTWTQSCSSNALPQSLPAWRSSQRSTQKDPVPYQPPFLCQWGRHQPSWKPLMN

| Structure (SMILES) | AC50 | outcome |
| --- | --- | --- |
| C=CC(C)(O)CCC=C(C)CCC=C(C)C (stereo not given) | 120 µM (active) |  |
| CCCCOCCOCCOCCOCCO |  | inactive |
| O=Cc1ccc(Cl)c([N+](=O)[O-])c1 | 149 µM (active) |  |
| O=C(O)c1ccc([N+](=O)[O-])cc1 |  | inactive |
| S=C(S)NCCNC(=S)S |  | inactive |
| O=C(Nc1ccccc1)c1cc([N+](=O)[O-])ccc1Cl | 4.35 µM (active) |  |
| NCCCN1CCOCC1 |  | inactive |
| O=C(COc1ccc(Cl)cc1)N1CCN(Cc2ccc3c(c2)OCO3)CC1 |  | inactive |
| CCC(O)CO (stereo not given) |  | inactive |
| CC(=O)Nc1ccc(CC(=O)O)cc1 |  | inactive |
| NCCNCCN |  | inactive |
| CCN(CC)c1ccc2c(-c3ccccc3C(=O)O)c3ccc(=[N+](CC)CC)cc-3oc2c1 | 100 µM (active) |  |
| CC1(CO)CN(c2ccccc2)NC1=O (stereo not given) |  | inactive |
| CCCC1CCC(=O)O1 (stereo not given) |  | inactive |
| COc1ccnc(CS(=O)c2nc3cc(OC(F)F)ccc3[nH]2)c1OC (stereo not given) |  | inactive |
| NC(=O)Nc1ccc(Cl)cc1 |  | inactive |
| C=CC(C)(CCC=C(C)C)OC=O (stereo not given) |  | inactive |
| CCc1ccc(C=O)cc1 |  | inactive |
| O=C1c2ccccc2C(=O)N1SC1CCCCC1 | 26.5 µM (active) |  |
| C/C=C(\C)C(=O)OCc1ccccc1 |  | inactive |

| Structure (SMILES) | AC50 | outcome |
| --- | --- | --- |
| CC(O)C(C)O (stereo not given) |  | inactive |
| O=P(c1ccccc1)(c1ccccc1)c1ccccc1 |  | inactive |
| COc1ccc(Nc2ccccc2)c(C)c1 |  | inactive |
| Cc1ccc(C=O)cc1 |  | inactive |
| Cc1ccc(C(=O)c2cc(O)c(O)c([N+](=O)[O-])c2)cc1 |  | inactive |
| CCCC[n+]1ccccc1 |  | inactive |
| CC(c1cc2ccccc2s1)N(O)C(N)=O (stereo not given) |  | inactive |
| CCCCNC(=O)NS(=O)(=O)c1ccc(C)cc1 |  | inactive |
| O=C1OC2(c3cc(Br)c(O)c(Br)c3Oc3c2cc(Br)c(O)c3Br)c2c(Cl)c(Cl)c(Cl)c(Cl)c21 |  | inactive |
| CCOC(=O)c1ccccc1OC |  | inactive |
| CCCc1ccccc1O |  | inactive |
| O=[N+]([O-])c1ccc(C=Cc2ccc([N+](=O)[O-])cc2S(=O)(=O)O)c(S(=O)(=O)O)c1 |  | inactive |
| CCCC/C=C\CCCCCCCCCC=O |  | inactive |
| C[C@]12CC[C@H]3[C@@H](CCC4=CC(=O)CC[C@@]43C)[C@@H]1CC[C@@H]2C(=O)CO |  | inactive |
| O=c1[nH]nnc2ccccc12 |  | inactive |
| CN(C)CCCN |  | inactive |
| CC(C)=CCCC(C)=CCCC(C)=CCO |  | inactive |
| O=Cc1ccc(F)cc1 |  | inactive |
| O=S(=O)(O)c1ccc(O)c2ncccc12 |  | inactive |
| CC(C)CCCCCCCOC(=O)c1ccc(C(=O)OCCCCCCCC(C)C)c(C(=O)OCCCCCCCC(C)C)c1 |  | inactive |
